From PubChem BioAssay (NCI)
The panel holds about 79,000 compounds, 15% with a hit somewhere; the sample as a whole holds those more often. Active and inactive are the calls of the source. Rule as the data show it: active = growth inhibition above about 70%; inactive = the rest.

Columns and labels:
[1] = NCI Yeast Anticancer Drug Screen. Data for the rad52 strain (AID 147);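 also: 0% = growth of vehicle-treated control cultures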; settings: S. cerevisiae rad52 mutant growth inhibition, hits give high values
How it was run: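 Compounds are applied to a genetically defined yeast strain lacking normal DNA damage repair, and inhibition of growth is expressed relative to cultures given vehicle only.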

[2] = NCI Yeast Anticancer Drug Screen. Data for the wt1 strain (AID 149);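 also: 0% = growth of vehicle-treated wt1 cultures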; settings: S. cerevisiae wt1 strain (SPY 50644) growth inhibition, hits give high values
How it was run: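 wt1 strain grown with compound or vehicle; inhibition taken from the growth difference.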

[3] = NCI Yeast Anticancer Drug Screen. Data for the rad50EPP+ strain (AID 151);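 also: 0% = growth of vehicle-treated control cultures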; settings: S. cerevisiae rad50 mutant strain, hits give high values
How it was run: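 Compounds were applied to the rad50EPP+ yeast strain, which bears a defined DNA repair alteration, and growth inhibition was determined relative to vehicle-treated cultures.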

[4] = NCI Yeast Anticancer Drug Screen. Data for the mgt1 strain (AID 153); settings: S. cerevisiae mgt1 mutant growth inhibition, hits give high values
How it was run: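 Strain: mgt1 yeast, one of a set carrying defined DNA damage repair or cell cycle control alterations. Compound-treated growth compared with vehicle.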

[5] = NCI Yeast Anticancer Drug Screen. Data for the rad50 strain (AID 155);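 also: 0% = growth of vehicle-only cultures of the same strain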; settings: S. cerevisiae rad50 strain growth inhibition, hits give high values
How it was run: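 DNA repair mutant yeast, compound exposure, growth read-out; inhibition is taken relative to vehicle.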

[6] = NCI Yeast Anticancer Drug Screen. Data for the mec2-1 strain (AID 157); settings: S. cerevisiae mec2-1 strain, hits give high values
How it was run: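 Strain: mec2-1 (DNA repair/cell cycle alteration). Compound exposure, then growth measured; inhibition expressed relative to vehicle.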

[7] = NCI Yeast Anticancer Drug Screen. Data for the rad14 strain (AID 159);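 also: 0% = growth of vehicle-treated control cultures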; settings: S. cerevisiae rad14 strain growth inhibition, hits give high values
How it was run: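 DNA repair-defective yeast, compound-exposed; % growth inhibition derived by comparison with vehicle-treated controls.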

[8] = NCI Yeast Anticancer Drug Screen. Data for the sgs1 mgt1 strain (AID 161);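 also: 0% = growth of cultures given vehicle only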; settings: S. cerevisiae sgs1 mgt1 strain, hits give high values
How it was run: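 Inhibition of yeast growth, normalised to vehicle-treated controls, is reported for a strain bearing genetic alterations in DNA damage repair.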

[9] = NCI Yeast Anticancer Drug Screen. Data for the CLN2oe strain (AID 163);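 also: 0% = growth of vehicle-only control cultures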; settings: S. cerevisiae CLN2oe strain, hits give high values
How it was run: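 Growth of a genetically modified yeast strain is measured after compound exposure and compared with cultures given vehicle alone.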

[10] = NCI Yeast Anticancer Drug Screen. Data for the bub3 strain (AID 167); settings: S. cerevisiae bub3 mutant strain, hits give high values
How it was run: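 In this screen, a yeast mutant lacking normal mitotic checkpoint function is challenged with compound. Relative growth versus vehicle gives the inhibition value.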

[11] = NCI Yeast Anticancer Drug Screen. Data for the wt2 strain (AID 169);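 also: 0% = growth of vehicle-treated yeast cultures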; settings: S. cerevisiae wt2 strain growth inhibition, hits give high values
How it was run: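 This strain belongs to a panel of yeast strains with defined genetic alterations in DNA damage repair or cell cycle control. Compounds are applied, and growth inhibition is measured against vehicle-treated cultures.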

[12] = NCI Yeast Anticancer Drug Screen. Data for the mlh1 strain (AID 171);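 also: 0% = growth of vehicle-treated control cultures of the same strain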; settings: S. cerevisiae mlh1 strain growth inhibition, hits give high values
How it was run: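 Growth of the mutant yeast strain after compound exposure, expressed as inhibition relative to vehicle-only controls.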

[13] = NCI Yeast Anticancer Drug Screen. Data for the sgs1 strain (AID 173);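 also: 0% = growth of vehicle-only control cultures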; settings: S. cerevisiae sgs1 mutant, hits give high values
How it was run: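 Growth of a yeast strain bearing a defined genetic alteration is measured after compound treatment. Inhibition is expressed relative to vehicle-only controls.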

[14] = NCI Yeast Anticancer Drug Screen. Data for the mlh1 rad18 strain (AID 175); settings: S. cerevisiae mlh1 rad18 strain growth inhibition, hits give high values
How it was run: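 Read-out is yeast growth inhibition, calculated against vehicle-only controls. The compound was applied to a strain engineered with DNA damage repair alterations.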

[15] = NCI Yeast Anticancer Drug Screen. Data for the rad18 strain (AID 177); settings: S. cerevisiae rad18 mutant growth inhibition, hits give high values
How it was run: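 Growth of the mutant yeast strain after compound exposure, normalised to vehicle-only cultures.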

[16] = at 5.0 µM (retest, dose inferred, filed as 0.5)
[17] = at 50.0 µM (retest, dose inferred, filed as 5.0)

Measured: growth inhibition

O=C1C(=O)N(c2ccccc2)[C@@]2(c3ccccc3)C(=Nc3ccccc3)OC(c3ccccc3)=C12
active: [3]; at 100.0 µM 84% | [4]; at 11.0 µM 80% | [4]; at 33.0 µM 94% | [4]; at 100.0 µM 97% | [8]; [17] 96% | [11]; at 11.0 µM 72% | [11]; at 33.0 µM 93% | [11]; at 100.0 µM 96% | [12]; at 33.0 µM 93% | [12]; at 100.0 µM 95% | [13]; at 11.0 µM 74% | [13]; at 33.0 µM 93% | [13]; at 100.0 µM 96%
inactive: [1]; at 1.2 µM 0% | [1]; at 3.7 µM 0% | [1]; at 11.0 µM 3% | [1]; at 33.0 µM 4% | [1]; at 100.0 µM 40% | [2]; at 1.2 µM -2% | [2]; at 3.7 µM -1% | [2]; at 11.0 µM -1% | [2]; at 33.0 µM 2% | [2]; at 100.0 µM 31% | [3]; at 1.2 µM -3% | [3]; at 3.7 µM -1% | [3]; at 11.0 µM 2% | [3]; at 33.0 µM 31% | [4]; at 1.2 µM -3% | [4]; at 3.7 µM -1% | [5]; at 1.2 µM -1% | [5]; at 3.7 µM -2% | [5]; [16] 0% | [5]; at 11.0 µM 0% | [5]; at 33.0 µM 3% | [5]; [17] 4% | [5]; at 50.0 µM 21.6% | [5]; at 100.0 µM 36% | [6]; at 1.2 µM -2% | [6]; at 3.7 µM -1% | [6]; [16] -30% | [6]; at 11.0 µM 0% | [6]; at 33.0 µM 6% | [6]; [17] 45% | [6]; at 50.0 µM 10.5% | [6]; at 100.0 µM 41% | [7]; at 1.2 µM -1% | [7]; at 3.7 µM 1% | [7]; at 11.0 µM 3% | [7]; at 33.0 µM 8% | [7]; at 100.0 µM 57% | [8]; [16] 49% | [8]; at 50.0 µM 52% | [9]; at 1.2 µM 2% | [9]; at 3.7 µM 0% | [9]; at 11.0 µM 1% | [9]; at 33.0 µM 9% | [9]; at 100.0 µM 47% | [10]; at 1.2 µM -1% | [10]; at 3.7 µM -6% | [10]; [16] -5% | [10]; at 11.0 µM -5% | [10]; at 33.0 µM -5% | [10]; [17] 9% | [10]; at 50.0 µM 4.75% | [10]; at 100.0 µM 20% | [11]; at 1.2 µM -3% | [11]; at 3.7 µM -5% | [12]; at 1.2 µM -3% | [12]; at 3.7 µM -4% | [12]; at 11.0 µM 62% | [13]; at 1.2 µM -3% | [13]; at 3.7 µM 2% | [14]; [16] 1% | [14]; [17] -8% | [14]; at 50.0 µM 40.1% | [15]; at 1.2 µM -3% | [15]; at 3.7 µM 0% | [15]; at 11.0 µM 2% | [15]; at 33.0 µM 4% | [15]; at 100.0 µM 30%
